What all share (experiment): DAPPL (digital affinity profiling via proximity ligation, sequencing); 10 mM Tris-HCl pH 7.5, 50 mM NaCl, 1 mM DTT, 4% glycerol, room temperature, 30 min; GST-TFs on glutathione beads, 16-mer random dsDNA library, 0.1% formaldehyde crosslink after washing; high values mean tight binding
Holding throughout (conditions): protein: recombinant; tags: N-terminal GST; dsDNA, one strand shown

In assay [1] the target is T1, GABPA (Homo sapiens, UniProt Q06546 1-454).
T1 sequence: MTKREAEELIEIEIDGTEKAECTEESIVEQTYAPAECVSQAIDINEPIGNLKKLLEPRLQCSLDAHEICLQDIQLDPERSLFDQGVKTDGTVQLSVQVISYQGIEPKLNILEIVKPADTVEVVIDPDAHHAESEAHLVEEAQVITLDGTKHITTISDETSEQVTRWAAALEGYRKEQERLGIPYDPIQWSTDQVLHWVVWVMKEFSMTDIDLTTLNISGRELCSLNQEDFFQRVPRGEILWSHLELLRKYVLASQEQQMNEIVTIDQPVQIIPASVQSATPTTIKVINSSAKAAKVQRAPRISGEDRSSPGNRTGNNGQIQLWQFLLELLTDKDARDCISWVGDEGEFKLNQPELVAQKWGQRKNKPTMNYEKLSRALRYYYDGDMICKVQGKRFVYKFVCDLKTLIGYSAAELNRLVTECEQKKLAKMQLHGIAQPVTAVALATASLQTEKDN
The method, boiled down: (§1)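 Pools were built from human transcription factors expressed in yeast as GST fusions, captured on glutathione beads and DNA-barcoded, along with a tag-only sample. Incubation with 200 nmole of a 16-mer random double-stranded DNA library lasted 30 min at room temperature in Tris/NaCl/DTT/glycerol buffer, and was followed by washing, 0.1% formaldehyde crosslinking, proximity ligation, PCR amplification and Illumina NextSeq500 sequencing. Binding signal is the quotient of each hexamer's read frequency for a factor and its frequency for the tag-only sample.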

The target in assay [2] is T2, ERG (Homo sapiens, UniProt P11308 1-479).
T2 sequence: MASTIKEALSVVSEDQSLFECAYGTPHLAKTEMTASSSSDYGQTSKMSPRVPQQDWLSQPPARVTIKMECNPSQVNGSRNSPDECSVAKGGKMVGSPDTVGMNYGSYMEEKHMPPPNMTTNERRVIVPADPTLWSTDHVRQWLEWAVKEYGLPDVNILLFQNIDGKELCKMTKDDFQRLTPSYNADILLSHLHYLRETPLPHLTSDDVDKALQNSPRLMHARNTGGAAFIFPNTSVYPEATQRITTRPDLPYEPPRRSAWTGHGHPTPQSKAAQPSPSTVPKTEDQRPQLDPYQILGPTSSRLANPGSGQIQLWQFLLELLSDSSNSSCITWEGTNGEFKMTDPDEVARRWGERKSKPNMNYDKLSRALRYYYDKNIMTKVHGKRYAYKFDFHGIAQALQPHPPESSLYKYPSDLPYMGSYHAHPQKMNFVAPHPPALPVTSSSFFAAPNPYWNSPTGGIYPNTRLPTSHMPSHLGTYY
In a few lines:
as §1

Assay [3] addresses ELF1 (Homo sapiens, UniProt P32519 1-619). The method, boiled down:
as §1

In assay [4] the target is T3, EHF (Homo sapiens, UniProt Q9NZC4 1-300).
T3 sequence: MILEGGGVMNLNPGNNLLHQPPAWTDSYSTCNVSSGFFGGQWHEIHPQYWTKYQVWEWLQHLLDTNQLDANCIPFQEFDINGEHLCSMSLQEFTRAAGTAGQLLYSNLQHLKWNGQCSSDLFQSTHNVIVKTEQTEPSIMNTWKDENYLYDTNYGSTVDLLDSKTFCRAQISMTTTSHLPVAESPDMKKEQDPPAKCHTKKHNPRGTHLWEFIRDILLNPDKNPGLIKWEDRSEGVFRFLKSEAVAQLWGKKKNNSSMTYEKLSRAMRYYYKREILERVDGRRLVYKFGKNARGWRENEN
In a few lines:
as §1

Assay [5] deals with SPI1 (Homo sapiens, UniProt P17947 1-270). In a few lines:
as §1

For assay [6], the target named is SPIB (Homo sapiens, UniProt Q01892 1-262). In a few lines: as §1
Sequence of SPIB (Q01892 whole entry): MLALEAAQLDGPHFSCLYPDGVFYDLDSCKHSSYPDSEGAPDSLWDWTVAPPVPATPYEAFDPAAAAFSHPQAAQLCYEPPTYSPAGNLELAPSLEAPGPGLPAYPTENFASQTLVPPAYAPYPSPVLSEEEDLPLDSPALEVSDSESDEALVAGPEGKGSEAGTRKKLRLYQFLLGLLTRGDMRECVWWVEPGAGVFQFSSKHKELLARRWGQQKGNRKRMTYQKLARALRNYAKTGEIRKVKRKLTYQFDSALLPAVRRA
For assay [7], the target named is ETV5 (Homo sapiens, UniProt P41161 1-510). In a few lines:
as §1

The target in assay [8] is T4, ELK4 (Homo sapiens, UniProt P28324-2 1-405).
T4 sequence: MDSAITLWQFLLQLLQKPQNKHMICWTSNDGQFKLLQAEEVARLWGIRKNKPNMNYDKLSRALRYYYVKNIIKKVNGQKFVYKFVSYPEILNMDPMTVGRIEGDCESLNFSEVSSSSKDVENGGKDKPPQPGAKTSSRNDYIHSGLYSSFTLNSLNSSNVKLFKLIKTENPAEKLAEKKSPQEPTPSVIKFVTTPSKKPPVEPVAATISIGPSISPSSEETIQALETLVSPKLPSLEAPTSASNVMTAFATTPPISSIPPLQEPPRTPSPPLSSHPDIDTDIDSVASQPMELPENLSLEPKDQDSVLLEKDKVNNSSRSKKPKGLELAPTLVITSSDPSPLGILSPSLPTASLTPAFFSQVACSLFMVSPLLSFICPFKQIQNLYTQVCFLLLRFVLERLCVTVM
The method, boiled down: as §1

The target of assay [9] is T5, ETV2 (Homo sapiens, UniProt O00321 1-342).
T5 sequence: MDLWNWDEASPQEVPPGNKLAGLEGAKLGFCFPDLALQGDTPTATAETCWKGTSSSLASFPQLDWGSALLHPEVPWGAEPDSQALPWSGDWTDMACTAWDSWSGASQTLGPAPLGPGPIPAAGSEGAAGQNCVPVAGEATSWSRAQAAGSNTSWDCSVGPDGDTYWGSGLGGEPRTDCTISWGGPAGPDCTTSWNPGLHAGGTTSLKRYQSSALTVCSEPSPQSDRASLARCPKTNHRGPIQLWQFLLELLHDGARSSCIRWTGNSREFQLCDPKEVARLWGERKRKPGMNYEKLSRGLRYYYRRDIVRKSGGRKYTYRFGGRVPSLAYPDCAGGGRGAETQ
The method, boiled down: as §1

In assay [10] the target is ETV1 (Homo sapiens, UniProt P50549 1-477). The method, boiled down:
as §1

In assay [11] the target is T6, ERF (Homo sapiens, UniProt P50548 1-548).
T6 sequence: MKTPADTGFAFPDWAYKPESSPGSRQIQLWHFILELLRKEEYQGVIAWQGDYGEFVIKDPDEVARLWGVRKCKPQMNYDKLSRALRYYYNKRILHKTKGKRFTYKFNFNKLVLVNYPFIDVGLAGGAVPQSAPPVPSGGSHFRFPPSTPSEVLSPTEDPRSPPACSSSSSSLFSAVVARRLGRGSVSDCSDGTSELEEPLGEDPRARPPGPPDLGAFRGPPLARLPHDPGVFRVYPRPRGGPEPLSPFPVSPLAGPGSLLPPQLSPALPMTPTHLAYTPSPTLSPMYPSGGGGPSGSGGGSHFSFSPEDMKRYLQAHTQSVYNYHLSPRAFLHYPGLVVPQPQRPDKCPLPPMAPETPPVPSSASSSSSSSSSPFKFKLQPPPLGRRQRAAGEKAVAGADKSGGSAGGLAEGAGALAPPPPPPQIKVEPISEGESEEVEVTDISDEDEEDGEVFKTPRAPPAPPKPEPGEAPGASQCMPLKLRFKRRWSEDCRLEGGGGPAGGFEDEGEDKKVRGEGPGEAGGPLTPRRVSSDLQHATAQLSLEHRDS
The method, boiled down:
as §1

Assay [12] has as its target T7, ETV3L (Homo sapiens, UniProt Q6ZN32 1-361).
T7 sequence: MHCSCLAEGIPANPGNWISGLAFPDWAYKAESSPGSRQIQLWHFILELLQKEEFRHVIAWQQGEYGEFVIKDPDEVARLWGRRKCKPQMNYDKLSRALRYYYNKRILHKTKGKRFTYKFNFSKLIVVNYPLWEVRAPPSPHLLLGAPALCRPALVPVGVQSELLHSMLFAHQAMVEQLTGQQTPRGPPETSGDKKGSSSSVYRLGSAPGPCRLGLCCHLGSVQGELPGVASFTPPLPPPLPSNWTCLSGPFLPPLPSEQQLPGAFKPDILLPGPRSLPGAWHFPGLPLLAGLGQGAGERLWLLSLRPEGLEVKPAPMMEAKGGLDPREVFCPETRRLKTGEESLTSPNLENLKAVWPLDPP
The method, boiled down:
as §1

Assay [13] deals with T8, ETV3 (Homo sapiens, UniProt P41162-2 1-143).
T8 sequence: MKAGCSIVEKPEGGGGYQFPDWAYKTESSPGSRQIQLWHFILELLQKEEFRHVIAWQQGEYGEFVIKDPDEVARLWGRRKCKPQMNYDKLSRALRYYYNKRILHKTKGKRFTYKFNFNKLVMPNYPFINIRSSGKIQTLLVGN
The method, boiled down: as §1

The text below walks through data of paper PMC7862700, “An all-to-all approach to the identification of sequence-specific readers for epigenetic DNA modifications on cytosine”.

Sequence of ETV1 (P50549 whole entry): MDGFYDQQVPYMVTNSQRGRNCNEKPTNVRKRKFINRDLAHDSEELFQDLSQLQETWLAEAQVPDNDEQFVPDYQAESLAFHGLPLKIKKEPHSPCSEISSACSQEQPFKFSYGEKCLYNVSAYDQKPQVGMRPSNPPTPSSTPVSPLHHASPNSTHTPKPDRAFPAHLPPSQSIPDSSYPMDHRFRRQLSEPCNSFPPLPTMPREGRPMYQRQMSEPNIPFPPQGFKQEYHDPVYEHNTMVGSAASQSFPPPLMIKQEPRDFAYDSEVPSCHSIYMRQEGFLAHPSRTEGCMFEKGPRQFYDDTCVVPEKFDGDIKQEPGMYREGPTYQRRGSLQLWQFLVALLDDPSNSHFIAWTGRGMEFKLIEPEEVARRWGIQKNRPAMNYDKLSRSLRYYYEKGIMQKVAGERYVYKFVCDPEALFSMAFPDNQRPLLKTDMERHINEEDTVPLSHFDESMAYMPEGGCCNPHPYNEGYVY
Sequence of ELF1 (P32519 whole entry): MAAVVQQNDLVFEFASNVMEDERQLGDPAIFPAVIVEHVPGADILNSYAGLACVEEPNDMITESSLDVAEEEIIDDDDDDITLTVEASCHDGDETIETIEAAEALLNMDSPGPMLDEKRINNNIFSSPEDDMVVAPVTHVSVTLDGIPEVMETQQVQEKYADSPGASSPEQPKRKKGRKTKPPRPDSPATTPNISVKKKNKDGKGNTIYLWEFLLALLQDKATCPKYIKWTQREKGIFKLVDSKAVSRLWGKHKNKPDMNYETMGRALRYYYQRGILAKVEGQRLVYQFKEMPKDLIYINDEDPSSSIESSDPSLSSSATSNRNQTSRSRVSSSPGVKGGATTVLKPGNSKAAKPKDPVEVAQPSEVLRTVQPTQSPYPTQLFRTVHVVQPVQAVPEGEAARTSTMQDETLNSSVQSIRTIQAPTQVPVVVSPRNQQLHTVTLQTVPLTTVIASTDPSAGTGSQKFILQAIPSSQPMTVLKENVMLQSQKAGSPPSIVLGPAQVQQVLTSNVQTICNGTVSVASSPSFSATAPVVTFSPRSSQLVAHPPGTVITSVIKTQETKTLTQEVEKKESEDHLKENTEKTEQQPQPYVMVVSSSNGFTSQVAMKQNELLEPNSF
Sequence of ETV5 (P41161 whole entry): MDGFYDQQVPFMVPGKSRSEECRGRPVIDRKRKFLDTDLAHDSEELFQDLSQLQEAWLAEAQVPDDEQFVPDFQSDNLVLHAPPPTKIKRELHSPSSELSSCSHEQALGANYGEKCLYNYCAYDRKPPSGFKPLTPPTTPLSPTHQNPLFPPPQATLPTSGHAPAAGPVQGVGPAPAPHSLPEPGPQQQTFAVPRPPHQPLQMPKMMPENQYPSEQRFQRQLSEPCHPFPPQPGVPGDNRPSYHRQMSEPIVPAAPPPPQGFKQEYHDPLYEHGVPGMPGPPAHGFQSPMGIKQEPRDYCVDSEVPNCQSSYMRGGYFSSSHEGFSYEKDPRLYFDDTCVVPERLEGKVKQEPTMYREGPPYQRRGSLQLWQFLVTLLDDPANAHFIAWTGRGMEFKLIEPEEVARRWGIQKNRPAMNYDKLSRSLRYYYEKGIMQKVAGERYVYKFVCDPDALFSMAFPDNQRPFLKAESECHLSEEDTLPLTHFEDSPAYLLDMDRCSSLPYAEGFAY

As to TGAAAT, the binding signal was 1.03 fold enrichment (6-mer frequency, TF over GST control) in assay [1]; 1.02 fold enrichment (6-mer frequency, TF over GST control) in [2]; 1 fold enrichment (6-mer frequency, TF over GST control) in assay [3]; 1.01 fold enrichment (6-mer frequency, TF over GST control) in [4]; 1.02 fold enrichment (6-mer frequency, TF over GST control) in [5]; 1.01 fold enrichment (6-mer frequency, TF over GST control) in [6]. Further, the binding signal is 1.07 fold enrichment (6-mer frequency, TF over GST control) in [7]; 1.04 fold enrichment (6-mer frequency, TF over GST control) in assay [8]; 1.04 fold enrichment (6-mer frequency, TF over GST control) in [9]; 1.08 fold enrichment (6-mer frequency, TF over GST control) in [10]; 1.01 fold enrichment (6-mer frequency, TF over GST control) in assay [11]; 1.04 fold enrichment (6-mer frequency, TF over GST control) in assay [12]. For the same sequence, the binding signal in [13] is 1.03 fold enrichment (6-mer frequency, TF over GST control).
